Experimental findings from PMC4336329 (PLoS ONE, 2015) are described below.

Screen size: about 310,000 compounds; about 14,000 (4.5%) showed an effect of 50% or more. The effect is printed as a negative number. The entries come from a sample that favours strong results as a whole.
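Also: peak tail current of the secondary pulse compared with the same well before compound.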

Sequence of human ether-à-go-go-related gene (hERG) potassium channel (Q12809 whole entry, looked up): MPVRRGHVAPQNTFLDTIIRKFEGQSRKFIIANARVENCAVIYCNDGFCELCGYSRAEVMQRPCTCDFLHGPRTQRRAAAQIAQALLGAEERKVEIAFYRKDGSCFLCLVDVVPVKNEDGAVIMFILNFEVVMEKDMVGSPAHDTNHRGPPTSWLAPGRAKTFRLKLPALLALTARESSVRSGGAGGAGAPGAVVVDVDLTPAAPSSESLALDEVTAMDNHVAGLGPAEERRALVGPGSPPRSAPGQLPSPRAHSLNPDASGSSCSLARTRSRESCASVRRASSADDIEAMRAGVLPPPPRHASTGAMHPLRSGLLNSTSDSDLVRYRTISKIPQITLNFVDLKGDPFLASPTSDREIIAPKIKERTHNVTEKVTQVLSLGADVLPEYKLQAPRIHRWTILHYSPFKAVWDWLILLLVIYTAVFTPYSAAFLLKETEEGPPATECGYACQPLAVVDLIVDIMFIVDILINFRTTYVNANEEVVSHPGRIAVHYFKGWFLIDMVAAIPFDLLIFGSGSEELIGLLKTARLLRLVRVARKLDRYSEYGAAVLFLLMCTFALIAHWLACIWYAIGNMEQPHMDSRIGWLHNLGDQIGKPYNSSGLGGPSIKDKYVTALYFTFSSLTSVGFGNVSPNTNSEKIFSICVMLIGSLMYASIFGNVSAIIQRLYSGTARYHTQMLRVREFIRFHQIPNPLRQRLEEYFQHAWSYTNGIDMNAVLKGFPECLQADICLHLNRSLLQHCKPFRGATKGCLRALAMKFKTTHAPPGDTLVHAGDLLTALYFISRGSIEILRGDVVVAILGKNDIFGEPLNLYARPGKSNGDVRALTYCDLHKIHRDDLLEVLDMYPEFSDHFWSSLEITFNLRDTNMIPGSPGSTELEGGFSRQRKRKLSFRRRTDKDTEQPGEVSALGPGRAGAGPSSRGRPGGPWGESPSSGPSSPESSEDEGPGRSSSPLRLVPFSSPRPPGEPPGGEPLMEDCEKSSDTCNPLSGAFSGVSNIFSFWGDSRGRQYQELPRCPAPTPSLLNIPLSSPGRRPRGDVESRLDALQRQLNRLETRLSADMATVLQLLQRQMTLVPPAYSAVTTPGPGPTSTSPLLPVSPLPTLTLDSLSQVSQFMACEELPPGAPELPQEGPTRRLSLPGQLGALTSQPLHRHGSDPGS

The assay concerns the target human ether-à-go-go-related gene (hERG) potassium channel (human, UniProt Q12809). As to the kind of experiment: primary screen, population patch clamp on CHO cells stably expressing hERG; higher = less effect of the substance.
In the case of `Cc1ccccc1C(=O)Oc1cccc(Nc2ncnc3ccccc23)c1`, the “hERG current change (%, negative = inhibition) at 10uM” value is recorded as -3.38%. Consider `CCn1c(C)[n+](CCOCC[n+]2c(C)n(CC)c3cc(Cl)c(Cl)cc32)c2cc(Cl)c(Cl)cc21.[I-]`, for which the “hERG current change (%, negative = inhibition) at 10uM” value is reported as 6.82%. Under `Cc1cc(C(=O)CSc2cccc[n+]2[O-])c(C)n1-c1ccc(Br)cc1` stands -68.6%. Under `Cl.NCC(c1ccccc1)(c1ccccc1)c1ccccc1` stands -15.5%; under `COc1ccc(CCN(C)C(=S)Nc2cccc(C)c2)cc1OC`, 5.19%; under `O=C(Cc1ncn[nH]1)NCCc1ccccc1`, -3.77%.

Regarding `Cc1ccc(Cn2c(SCC(C)C)nc3c2c(=O)[nH]c(=O)n3C)cc1`, the “hERG current change (%, negative = inhibition) at 10uM” value is 4.21%. For `COc1ccccc1CN1CCN(Cc2ccc3ccccc3c2)CC1.O=C(O)C(=O)O`, the “hERG current change (%, negative = inhibition) at 10uM” value is -36.7%. Consider `Cc1ccc([N+](=O)[O-])c(OCCN2CCC(Cc3ccccc3)CC2)c1.O=C(O)C(=O)O`, for which the “hERG current change (%, negative = inhibition) at 10uM” value was -73%. The same measure for `CCOC(=O)N1CCC(N2CCN(Cc3ccccc3)C(CCO)C2)CC1` (centres unmarked): -9.9%. With `Cc1nc(-c2ccccc2)sc1C1(C)CC(c2ccccc2F)=NO1` (centres unmarked), the “hERG current change (%, negative = inhibition) at 10uM” value is 1.13%. With `COC(=O)c1cn(NC(=O)c2ccc([N+](=O)[O-])cc2Cl)c(=O)c2ccccc12`, the “hERG current change (%, negative = inhibition) at 10uM” value was -5.68%.

As for `CCCC(=O)N1CCCC(C(=O)c2ccc(OC)c(OC)c2)C1` (centres unmarked), the “hERG current change (%, negative = inhibition) at 10uM” value was 12.7%. In the case of `Clc1ccc(-c2nc(NCCN3CCOCC3)c3ccccc3n2)cc1`, the “hERG current change (%, negative = inhibition) at 10uM” value stood at -15.6%. For the molecule `COc1ccc(/C=C/C(=O)OCC(=O)Nc2cc(S(=O)(=O)N(C)C)ccc2Cl)cc1`, the “hERG current change (%, negative = inhibition) at 10uM” value turned out to be 28.4%. Under `Cc1ccc(N2C(=O)C3C4C=CC(CC4)C3C2=O)cc1Br` (centres unmarked) stands 15.4%; under `CN1CCC(OC(=O)COc2ccc(C(C)(C)C)cc2)CC1.Cl`, -28.7%. For `CCN(C(=O)CSc1nc2ccccc2c(=O)n1-c1cccc(C)c1)C1CCS(=O)(=O)C1` (centres unmarked), the “hERG current change (%, negative = inhibition) at 10uM” value came to -14.9%. `Cc1ccc(C(=O)CCNc2cccc(Br)c2)o1`: the “hERG current change (%, negative = inhibition) at 10uM” value was determined as 4.71%. Under `O=c1nccc(Nc2ccccc2)[nH]1` stands 16.4%.

As for `COc1ccccc1NC(=O)COC(=O)c1ccccc1OCC(=O)Nc1ccc(SC(F)F)cc1`, the “hERG current change (%, negative = inhibition) at 10uM” value is 1.67%. As for `Cc1nn(C)c(C)c1CNC(=O)Nc1ccc2c(c1)OCO2`, the “hERG current change (%, negative = inhibition) at 10uM” value is reported as 12%. Take `CC1CCCN(C(=O)CN2CCC(c3nc4ccc(Cl)cc4[nH]3)CC2)C1` (centres unmarked): the “hERG current change (%, negative = inhibition) at 10uM” value is reported as -67.8%.

As to `CCO[C@@H]1OC(C(=O)NCc2ccccc2)=C[C@H](C(C)(C)C)[C@H]1CCCO`, the “hERG current change (%, negative = inhibition) at 10uM” value came out at -10.5%.

`CN(C)CCNc1c2c(c(C#N)c3nc4ccccc4n13)CCCC2`: the “hERG current change (%, negative = inhibition) at 10uM” value is -23.5%. Regarding `Cc1ccc(NC(=O)C2CSC3(C)CCC(=O)N23)cc1S(=O)(=O)N1CCCCCC1` (centres unmarked), the “hERG current change (%, negative = inhibition) at 10uM” value is -55.4%. Take `CCOc1ccccc1-c1nc(-c2ccncc2)no1`: the “hERG current change (%, negative = inhibition) at 10uM” value is on record as -15.8%. The same measure for `C#CCOCCOCCOCCNc1nc(N2CCN(C(=O)[C@H](Cc3ccc(O)cc3)n3cc([C@@H](N)C(C)CC)nn3)CC2)nc(N2CCN(C(=O)[C@H](CCCCN)n3cc([C@@H](N)CC(C)C)nn3)CC2)n1.Cl` (some centres unmarked): 6.05%; for `Cc1ccc(CCNC(=O)C2CCCN(c3ncnc4c3nc3n4CCCCC3)C2)cc1` (centres unmarked): -28.7%; for `COc1cc(OC)cc(C(=O)/C=C2\Sc3ccccc3N2C)c1`: 9.82%. Consider `CCOc1ccc(/C=N/NC(=O)CN2CCCCC2)cc1OCC`, for which the “hERG current change (%, negative = inhibition) at 10uM” value is 11%.

On to `COc1ccc(CN2C(=O)Cc3c2nc(N)c2c(N)nc(N4CCOCC4)c(C#N)c32)cc1`, for which the “hERG current change (%, negative = inhibition) at 10uM” value was -36.8%. Under `Cc1ccc(CN2CCN(Cc3cccc4nccnc34)CC2CCO)cc1` (centres unmarked) stands -66.6%; under `O=c1[nH]c(=S)n(CCC2=CCCCC2)c(O)c1C=NCCCn1ccnc1`, -69.3%; under `CSc1nnc2n(C)c3c(c(=O)n12)C1(CCCC1)Cc1ccccc1-3`, 2.33%. Regarding `Cl.OCCNc1nc(Nc2ccccc2)nc2ccccc12`, the “hERG current change (%, negative = inhibition) at 10uM” value was -35%. Consider `CN1C(=O)Cc2cc(S(=O)(=O)N3CCN(c4ccc(Cl)cc4)CC3)ccc21`, for which the “hERG current change (%, negative = inhibition) at 10uM” value is on record as -2.2%. For the molecule `COc1cccc(-n2cc(CNCc3cn(C)nc3-c3ccccc3F)cn2)c1`, the “hERG current change (%, negative = inhibition) at 10uM” value is reported as -19.3%. Take `CCN(CC)CCCNC(=O)CCn1nc(-c2ccccc2)ccc1=O`: the “hERG current change (%, negative = inhibition) at 10uM” value is given as -56.8%. Under `CN(C(=O)c1ccccc1C(=O)OCC(=O)Nc1ccccc1)c1ccccc1` stands 0.655%; under `Cc1ccc(NC(=O)C2CCCN(S(=O)(=O)c3ccc4[nH]c(=O)ccc4c3)C2)c(C)c1` (centres unmarked), 3.65%; under `O=C(c1cn(CC2CCCCC2)nn1)N1CCN(c2ccc(F)cc2)CC1`, -52.5%.

As to `COc1ccc(S(=O)(=O)N(Cc2ccccc2)c2ccccc2C(=O)N2CCOCC2)cc1`, the “hERG current change (%, negative = inhibition) at 10uM” value is listed as -8.54%. In the case of `O=C(CCNS(=O)(=O)c1ccccc1C(F)(F)F)NCC(c1ccco1)N1CCCCC1` (centres unmarked), the “hERG current change (%, negative = inhibition) at 10uM” value is listed as 0.519%. Turning to `O=C1N(Cc2cccnc2)C[C@@H]2C[C@@H](c3ccc(C(F)(F)F)cc3)N3CCC[C@@]123`, the “hERG current change (%, negative = inhibition) at 10uM” value is on record as -53.9%. Take `COc1ccc(NC(=O)CN(C)C(=O)c2cn(-c3ccccc3)nc2-c2cccnc2)cc1`: the “hERG current change (%, negative = inhibition) at 10uM” value is -24.2%. For `Cn1c(=O)n(C)c2cc([N+](=O)[O-])c(N3CCN(C(=O)c4ccccc4Br)CC3)cc21`, the “hERG current change (%, negative = inhibition) at 10uM” value was -70.6%. The same measure for `CC(=O)c1cccc(NC(=O)CCOc2ccccc2)c1`: 6.88%. Turning to `O=C(c1ccc2c(c1)OCCO2)N1CCN(c2ccc([N+](=O)[O-])cc2)CC1`, the “hERG current change (%, negative = inhibition) at 10uM” value is listed as -47.1%. Turning to `O=C1c2ccccc2C(=O)N1c1ncn[nH]1`, the “hERG current change (%, negative = inhibition) at 10uM” value was 11.3%. `O=C(CCNS(=O)(=O)c1ccccc1C(F)(F)F)NCCCSc1ccccc1`: the “hERG current change (%, negative = inhibition) at 10uM” value worked out at -18.1%. For `O=C(N/N=C/c1ccccc1OCc1ccccc1)c1cccs1`, the “hERG current change (%, negative = inhibition) at 10uM” value is on record as 5.13%. As to `CN(C)/C=C/C(=O)c1cnc2sccn2c1=O`, the “hERG current change (%, negative = inhibition) at 10uM” value was 5.24%. In the case of `COc1ccc(C2CC(=O)C(C=NCCN3CCN(C(=S)Nc4ccccc4)CC3)=C(O)C2)cc1OC` (centres unmarked), the “hERG current change (%, negative = inhibition) at 10uM” value is given as -20.1%. `CCCn1cnc2c(=S)nc(N)[nH]c21`: the “hERG current change (%, negative = inhibition) at 10uM” value was 16.3%. For `Cc1ccc(NC(=O)C(c2ccccc2)N2CCN(C(=O)c3ccco3)CC2)cc1` (centres unmarked), the “hERG current change (%, negative = inhibition) at 10uM” value was -72.9%. As for `COC(=O)[C@]1(C)CCC[C@@]2(C)C3CC[C@@]4(C)C[C@]3(CCC21)CC(=O)N4Cc1ccc(OC)cc1` (some centres unmarked), the “hERG current change (%, negative = inhibition) at 10uM” value is reported as 7.82%. Take `CCN(CC(=O)NCc1ccc(Cl)cc1)C(=O)c1cc2ccccc2o1`: the “hERG current change (%, negative = inhibition) at 10uM” value is -32.2%.

On to `COC(=O)c1ccccc1N1CCS(=O)(=O)CC1`, for which the “hERG current change (%, negative = inhibition) at 10uM” value is 18.3%. Under `COc1ccc(NC(=O)CSc2nnc(-c3ccccc3C)n2N)cc1` stands 31.2%.

With `COc1cc2c3nnc(-c4ccccc4)c-3cn(Cc3ccc(F)cc3)c2cc1OC`, the “hERG current change (%, negative = inhibition) at 10uM” value is reported as -76.8%. For the molecule `Cc1ccccc1-n1c(SC(C)C(N)=O)nnc1-c1cccnc1` (centres unmarked), the “hERG current change (%, negative = inhibition) at 10uM” value is recorded as -6.92%. As for `COc1ccc(-n2cnc3c(sc4nc(N5CCOCC5)c5c(c43)CCCC5)c2=O)cc1`, the “hERG current change (%, negative = inhibition) at 10uM” value is on record as 21.3%.

As for `Cc1nn(C)c(C(=O)N/N=C/c2cc3c(cc2Br)OCO3)c1Br`, the “hERG current change (%, negative = inhibition) at 10uM” value is 11.2%. The same measure for `Cc1nnc(SCC(=O)Nc2cccc(N)c2)n1-c1ccccc1`: -10.1%; for `Cc1cccn2c(=O)c3cc(C#N)c(=NC(=O)c4ccccc4)n(Cc4ccco4)c3nc12`: -40.3%; for `C=CCc1ccc(OCC(O)CN2CCN(Cc3ccc(Cl)cc3)CC2)c(OC)c1.Cl` (centres unmarked): -75.7%. Under `CCOC(=O)c1c(-n2c(C)cc(/C=C3/C(=O)NC(=O)N(CC)C3=O)c2C)sc2c1CCCC2` stands 2.36%. As for `N#CCCN(CCC#N)C(=O)C1c2ccccc2Oc2ccccc21`, the “hERG current change (%, negative = inhibition) at 10uM” value is 14.4%. Turning to `O=C(CSc1nncs1)Nc1cc(-c2ccccc2)nn1-c1ccccc1`, the “hERG current change (%, negative = inhibition) at 10uM” value is -39.1%. As for `CCCn1c(=O)c(C(=O)NNC(=O)c2cccc([N+](=O)[O-])c2)c(O)c2ccccc21`, the “hERG current change (%, negative = inhibition) at 10uM” value is reported as -21.7%.

Take `CS(=O)(=O)c1ccc(Cl)c(NC(=O)COC(=O)c2cccc(S(=O)(=O)N3CCCC3)c2)c1`: the “hERG current change (%, negative = inhibition) at 10uM” value is listed as -51.5%. With `CC(=O)OC1N=C(c2ccccc2)c2cc(Br)ccc2NC1=O` (centres unmarked), the “hERG current change (%, negative = inhibition) at 10uM” value is -10.2%. In the case of `O=C(Nc1ccccc1Oc1cccnc1)C1CCCN(Cc2ccccc2O)C1` (centres unmarked), the “hERG current change (%, negative = inhibition) at 10uM” value is -57.2%.

Take `Cc1ccc(NS(=O)(=O)c2ccc(C(=O)NCc3cccnc3)cc2)cc1`: the “hERG current change (%, negative = inhibition) at 10uM” value is given as -4.14%. Consider `COc1ccccc1NC(=O)Cc1coc2cc(C)ccc12`, for which the “hERG current change (%, negative = inhibition) at 10uM” value was determined as -13.1%.

As to `O=C(NCc1ccco1)c1ccc(COc2ccc(Cl)cc2)cc1`, the “hERG current change (%, negative = inhibition) at 10uM” value is on record as 0.911%. With `CCOC(=O)C1CCCN(Cc2cccc(Cl)c2)C1` (centres unmarked), the “hERG current change (%, negative = inhibition) at 10uM” value was -8.02%.

Turning to `OCC1CCCN1C(=S)Nc1ccccc1` (centres unmarked), the “hERG current change (%, negative = inhibition) at 10uM” value turned out to be 3.84%. Under `CCOC(=O)CN1C(=O)/C(=C/c2c(F)cccc2Cl)Oc2ccccc21` stands 9.08%; under `CCOC(=O)Nc1cccc(Nc2ccccc2)c1`, -74.8%. With `Cc1ccc(-n2c(C)cc(/C=N/Nc3ccc([N+](=O)[O-])cn3)c2C)cc1`, the “hERG current change (%, negative = inhibition) at 10uM” value came out at -4.67%. Under `CCN(CC(=O)NCc1ccc(F)cc1)C(=O)COc1ccc2ccccc2c1` stands -70.5%. Under `COc1ccc(CNC(=O)CCn2c(=O)oc3ccccc32)cc1` stands -5.31%; under `Cc1ccc(S(=O)(=O)N(CCCO)CC(O)CON=C2c3ccccc3-c3ccccc32)cc1` (centres unmarked), 14.4%. The same measure for `CCCCNC(=O)CSc1nnc(-c2cccc(S(=O)(=O)N3CCOCC3)c2)o1`: -18.1%.
